Growth data for 16 molecules are collected here from PubChem BioAssay (NCI).

The panel holds about 83,000 compounds, 20% with a hit somewhere; the sample as a whole holds those more often.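 For each line, cells grew in 96-well plates with the test compound present at a single concentration for 48 hours.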 Unmarked numbers belong to inactive results. The source made the active and inactive calls. How the source made its calls: active means growth percent below 10; inactive means the rest.

Test systems include T-47D breast; BT-549 breast; MDA-MB-435 melanoma; SW-620 colon; MCF7 breast; HCT-116 colon; HCC-2998 colon; KM12 colon.
What all share (assay): NCI-60 one-dose screen, 48 h (100 = growth as untreated, 0 = no growth, -100 = all killed)
Details in all cases: 10 µM unless noted

On to `COc1ccc2c(c1OC)CO[C@@H]2[C@H]1c2c(cc3c(c2OC)OCO3)CCN1S(=O)(=O)c1cn(C)cn1`, for which the growth is 33.4% in the test on T-47D breast; 38.2% in the test on BT-549 breast; -27.3% (active) in the test with MDA-MB-435 melanoma; 25.4% with SW-620 colon; 16.9% in the test on MCF7 breast; 14.4% in the test on HCT-116 colon. The growth in the test with HCC-2998 colon was 11.7%; in the test on KM12 colon, 11.3%.
`O=C(Nc1ccc(Oc2cccc(Cl)c2)c(Cl)c1)c1cccnc1`: the growth is 35.6% in the test with T-47D breast; 53.3% in the test with BT-549 breast; -44.3% (active) in the test on MDA-MB-435 melanoma; 25.4% in the test on SW-620 colon; 21.6% in the test on MCF7 breast; 29.9% with HCT-116 colon. In addition, the growth was 58% in the test on HCC-2998 colon and 28.1% in the test on KM12 colon.
For the molecule `NC(N)=NCCCCCNc1noc(Cc2c[nH]c3cc(Br)ccc23)n1`, the growth in the test with T-47D breast was 59.2%; in the test with BT-549 breast, 66.5%; with MDA-MB-435 melanoma, 87.7%; in the test with SW-620 colon, 92.2%; in the test on MCF7 breast, 77.2%; in the test on HCT-116 colon, 77.2%. In addition, the growth is 76.1% in the test with HCC-2998 colon and 45.1% with KM12 colon.
As to `COC(=O)c1c2c(c(C)[n+]([O-])c1C)C(=O)C(NCc1cccc(OC)c1)=CC2=O`, the growth with T-47D breast was 11.5%; in the test on BT-549 breast it was 57.5%; in the test on MDA-MB-435 melanoma, -70.6% (active); in the test on SW-620 colon, 7.85% (active); with MCF7 breast, 0.247% (active); in the test with HCT-116 colon, 1.61% (active). Further, the growth in the test with HCC-2998 colon is 22.3%; with KM12 colon, 22%.
On to `COc1ccc(-c2nn(-c3cccc(Cl)c3)cc2-c2cc(-c3ccc(Br)cc3)nc(N)n2)cc1`, for which the growth is 66.2% in the test on T-47D breast; 114% in the test with BT-549 breast; 99.6% in the test with MDA-MB-435 melanoma; 100% with SW-620 colon; 57.4% in the test on MCF7 breast; 91.5% in the test with HCT-116 colon. The growth with HCC-2998 colon is 104%; in the test on KM12 colon, 93.4%.
Take `CCCCC1=C(P(=O)(O)O)N[C@H](C(=O)O)CS1`: the growth is 96.7% in the test with T-47D breast; 102% in the test on BT-549 breast; 101% with MDA-MB-435 melanoma; 96.9% with SW-620 colon; 89.3% in the test with MCF7 breast; 96.5% in the test with HCT-116 colon. The growth in the test with HCC-2998 colon is 89.2%; with KM12 colon, 110%.
With `Clc1cccc(Nc2ncnc3ccc(-c4cnc5[nH]ccc5c4)cc23)c1`, the growth was 28.3% in the test with T-47D breast; 77.4% in the test on BT-549 breast; 88.3% with MDA-MB-435 melanoma; 107% in the test on SW-620 colon; 48.3% in the test with MCF7 breast; 75.1% with HCT-116 colon. Also, the growth with HCC-2998 colon was 95%; with KM12 colon, 72.6%.
As to `COC12C=C/C(=C(/C(=O)OCc3ccncn3)C(=O)CCCCCCCCC3(OC)C=C/C(=C(/C(=O)OCc4ccncn4)C(=O)CCCCCCCC1)O3)O2`, the growth is 25.3% in the test with T-47D breast; -27.1% (active) with BT-549 breast; -34.4% (active) with MDA-MB-435 melanoma; 12.9% in the test on SW-620 colon; 5.92% (active) in the test with MCF7 breast; -50.9% (active) in the test with HCT-116 colon. Also, the values for the growth in the test on HCC-2998 colon and in the test on KM12 colon were -85.1% (active) and -75.9% (active), respectively.
`CCCCCCCCCCCCCCCCOCCCOP(=O)(O)C1CCCN(O)C1=O` (stereo not drawn): the growth with T-47D breast was 43.2%; with BT-549 breast, 32.2%; in the test with MDA-MB-435 melanoma, 14.3%; in the test on SW-620 colon, 20.9%; in the test on MCF7 breast it was 18.5%; in the test on HCT-116 colon, 14.5%. The growth in the test on HCC-2998 colon is 3.73% (active); in the test on KM12 colon it was 7.79% (active).
For the molecule `CCOC(=O)C1=C(c2ccccc2)N=C2SC=C(c3ccc(Cl)cc3)N2C1c1ccc(Cl)cc1` (stereo not drawn), the growth is 52.4% with T-47D breast; 87.5% in the test on BT-549 breast; 93.2% with MDA-MB-435 melanoma; 81.8% with SW-620 colon; 69.5% with MCF7 breast; 63% in the test on HCT-116 colon. Moreover, the growth in the test with HCC-2998 colon is 86.2%; in the test with KM12 colon, 72.5%.
In the case of `CCOC(=O)C/C(=N\Nc1cc(=O)[nH]c2ccc(Br)cc12)C(=O)OCC`, the growth with T-47D breast is 105%; with BT-549 breast, 96.6%; in the test on MDA-MB-435 melanoma, 101%; in the test with SW-620 colon, 90.4%; in the test with MCF7 breast it was 91.9%; in the test on HCT-116 colon, 99.7%. Also, the growth is 96.9% in the test on HCC-2998 colon and 96% in the test with KM12 colon.
Regarding `Cc1c(-c2ccc(O)cc2)n(Cc2ccc(OCCN3CCCCCC3)cc2)c2ccc(O)cc12`, the growth in the test with T-47D breast is 58.4%; in the test with BT-549 breast, 84%; with MDA-MB-435 melanoma, 79.6%; in the test on SW-620 colon it was 66.3%; with MCF7 breast, 11.6%; in the test with HCT-116 colon, 59.1%. The growth was 114% in the test on HCC-2998 colon and 73.4% in the test with KM12 colon.
As to `C[C@@H](CO)[C@@H]1CCC=C2CC[C@]3(C)[C@H](CC[C@@H]4[C@@]5(C)CCCNC(C)(C)[C@@H]5CC[C@]43C)[C@H]21`, the growth with T-47D breast is 58.9%; in the test with BT-549 breast it was 81.5%; with MDA-MB-435 melanoma it was 7.57% (active); with SW-620 colon, -72.1% (active); in the test with MCF7 breast, 7.68% (active); in the test on HCT-116 colon it was -20.3% (active). Also, the growth in the test on HCC-2998 colon was -61.5% (active); with KM12 colon it was 4.99% (active).
On to `O=C1/C(=C/c2ccccc2Br)COc2ccc(O)cc21`, for which the growth was 83.7% in the test with T-47D breast; 53.9% in the test on BT-549 breast; 40.9% with MDA-MB-435 melanoma; 18.3% in the test on SW-620 colon; 9.13% (active) in the test on MCF7 breast; 18.6% in the test on HCT-116 colon. Also, the growth with HCC-2998 colon is 100%; in the test with KM12 colon, 23.9%.
Regarding `[O-]/[N+](=C\c1ccc(-n2cc(Cc3ccccc3Cc3cn(-c4ccc(/C=[N+](/[O-])c5ccccc5)cc4)nn3)nn2)cc1)c1ccccc1`, the growth in the test on T-47D breast was 93.8%; in the test with BT-549 breast it was 83.3%; in the test with MDA-MB-435 melanoma, 109%; with SW-620 colon it was 102%; with MCF7 breast, 90.6%; with HCT-116 colon, 91.2%. For the same molecule, the results for the growth with HCC-2998 colon and in the test with KM12 colon were 104% and 98.8%, respectively.
Regarding `Cc1ccccc1/C=C/C(=O)c1cccc(OCCCOc2cccc(C(=O)/C=C/c3ccccc3C)c2)c1`, the growth in the test on T-47D breast is 73.2% [3 µM]; in the test on BT-549 breast, 96.7% [3 µM]; in the test on MDA-MB-435 melanoma it was 97.7% [3 µM]; in the test with SW-620 colon it was 93.3% [3 µM]; with MCF7 breast it was 13.5% [3 µM]; in the test with HCT-116 colon it was 38.2% [3 µM]. Moreover, the growth with HCC-2998 colon is 91.2% [3 µM]; with KM12 colon it was 95.4% [3 µM].
